Source: the supplement of paper PMC3545927
The list shows a part of the results. How many sequences the whole screen found active is unknown.

B1: HC740 (peptide)
chain: CASYLKGSSGAGNASASA
B2: HC1602 (peptide)
chain: CAIQRLHGLSAGNASASA
B3: HC2148 (peptide)
chain: CAWVVTSTWVAGNASASA
B4: FS-2976 (peptide)
chain: CARKRRSLGDAGNASASA
B5: HC474 (peptide)
chain: CAFKIRMYVGAGNASASA
B6: FS-2240 (peptide)
chain: CARTIRSFEGAGNASASA
B7: FS-1656 (peptide)
chain: CASKGRRRKDAGNASASA
B8: FS-1560 (peptide)
chain: CARKRRVRKDAGNASASA
B9: HC1526 (peptide)
chain: CACTMLVCGDAGNASASA
B10: FS-1947 (peptide)
chain: CARFGRQDEGAGNASASA
B11: FS-3109 (peptide)
chain: CARTNRDMHGAGNASASA
B12: FS-2979 (peptide)
chain: CARKRRVLTPAGNASASA
B13: TV3 (peptide)
chain: CALYFQSGTVAGNASASA
B14: HC648 (peptide)
chain: CAVFSQMETKAGNASASA
B15: HC882 (peptide)
chain: CAGYTGDFDSAGNASASA
B16: HC1532 (peptide)
chain: CAICESAGVQAGNASASA
B17: FS-2780 (peptide)
chain: CARRKRLRQDAGNASASA
B18: FS-2039 (peptide)
chain: CARKRRSTNEAGNASASA
B19: FS-87 (peptide)
chain: CARRNRLRKDAGNASASA
B20: FS-2217 (peptide)
chain: CARKRRSTDFAGNASASA
B21: FS-2822 (peptide)
chain: CARTGRPVEPAGNASASA
B22: FS-2686 (peptide)
chain: CARKGRCVEPAGNASASA
B23: FS-2687 (peptide)
chain: CARKGRNKEIAGNASASA
B24: FS-2696 (peptide)
chain: CARKRKGSDDAGNASASA
B25: FS-1967 (peptide)
chain: CARRKRKNKDAGNASASA
B26: HC1218 (peptide)
chain: CAQVPSPEFFAGNASASA
B27: HC838 (peptide)
chain: CAVTVPHPNIAGNASASA
B28: HC361 (peptide)
chain: CASLLAPGAKAGNASASA

Target: furin, P09958
Sequence (P09958 whole entry): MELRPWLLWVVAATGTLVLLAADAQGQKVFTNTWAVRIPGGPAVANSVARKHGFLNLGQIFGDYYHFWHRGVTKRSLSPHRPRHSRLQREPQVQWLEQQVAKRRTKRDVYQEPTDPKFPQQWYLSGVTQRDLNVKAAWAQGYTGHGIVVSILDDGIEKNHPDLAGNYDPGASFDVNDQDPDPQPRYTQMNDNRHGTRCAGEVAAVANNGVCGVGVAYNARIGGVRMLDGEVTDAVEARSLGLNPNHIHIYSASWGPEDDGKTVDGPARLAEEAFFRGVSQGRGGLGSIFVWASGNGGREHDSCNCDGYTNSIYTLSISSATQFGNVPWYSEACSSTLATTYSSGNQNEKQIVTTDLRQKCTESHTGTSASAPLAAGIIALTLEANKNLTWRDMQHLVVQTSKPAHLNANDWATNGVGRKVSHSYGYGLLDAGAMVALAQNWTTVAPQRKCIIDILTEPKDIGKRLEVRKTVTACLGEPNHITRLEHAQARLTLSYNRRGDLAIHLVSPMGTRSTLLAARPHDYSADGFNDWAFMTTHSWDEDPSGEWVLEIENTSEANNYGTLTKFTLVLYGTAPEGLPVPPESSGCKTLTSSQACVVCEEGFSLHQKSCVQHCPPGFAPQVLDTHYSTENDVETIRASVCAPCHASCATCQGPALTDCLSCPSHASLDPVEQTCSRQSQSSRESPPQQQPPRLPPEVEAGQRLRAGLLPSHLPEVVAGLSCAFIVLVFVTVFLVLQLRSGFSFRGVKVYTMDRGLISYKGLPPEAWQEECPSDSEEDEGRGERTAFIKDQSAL
Experiment: furin cleavage Z-score vs untreated control; higher = more cleavage, active = 3.5 or more, inactive = 1 or less, 8 variable residues between constant flanks
Outline: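 The cleavage Z-score was derived for purified furin acting on 8-mer peptides held on magnetic beads and fused to a cDNA oligonucleotide. Digests lasted 7.5, 15 or 30 min at 1:10 enzyme:substrate in 50 mM HEPES pH 7.5 with CaCl2 and NaCl. Sequencing counts of released DNA, log-transformed against furin-free reactions, were lowess-adjusted and scaled by median absolute deviation.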

Sequence	furin cleavage Z-score (7.5 min)	furin cleavage Z-score (15 min)	furin cleavage Z-score (30 min)
B1	-0.0827 (inactive)	-0.32 (inactive)	-1.27 (inactive)
B2	-1.82 (inactive)	1.34	-0.804 (inactive)
B3	-0.151 (inactive)	0.93 (inactive)	-1.01 (inactive)
B4	11.1 (active)	13.3 (active)	9.59 (active)
B5	-0.697 (inactive)	0.386 (inactive)	-0.234 (inactive)
B6	3.24	4.83 (active)	5.83 (active)
B7	5.25 (active)	6.69 (active)	5.72 (active)
B8	8.86 (active)	7.9 (active)	6.61 (active)
B9	-1.57 (inactive)	-1.58 (inactive)	0.193 (inactive)
B10	-2.89 (inactive)	-0.0904 (inactive)	-0.336 (inactive)
B11	-0.446 (inactive)	1.17	-0.99 (inactive)
B12	-0.402 (inactive)	-0.0349 (inactive)	-1.55 (inactive)
B13	-1.09 (inactive)	-1.65 (inactive)	-0.81 (inactive)
B14	-1.33 (inactive)	-0.992 (inactive)	-0.89 (inactive)
B15	0.222 (inactive)	-2.26 (inactive)	-1.5 (inactive)
B16	0.831 (inactive)	-0.227 (inactive)	-1.02 (inactive)
B17	0.471 (inactive)	0.0552 (inactive)	1.44
B18	13.4 (active)	14 (active)	10.3 (active)
B19	7.91 (active)	8.84 (active)	6.68 (active)
B20	9.58 (active)	11.2 (active)	9.06 (active)
B21	-0.133 (inactive)	-0.269 (inactive)	-0.327 (inactive)
B22	3.13	3.86 (active)	4.66 (active)
B23	0.916 (inactive)	0.216 (inactive)	0.59 (inactive)
B24	1.74	0.267 (inactive)	-0.22 (inactive)
B25	-0.815 (inactive)	0.207 (inactive)	1.06
B26	-1.13 (inactive)	-0.661 (inactive)	0.459 (inactive)
B27	0.905 (inactive)	1.12	1.65
B28	-0.751 (inactive)	-1.11 (inactive)	-0.788 (inactive)
